Several values for one entry are separate records, joined by “and”; a condition that tells them apart may be missing. Identical values can stand only once. Out of some 5,500 compounds screened, about 2,000 (36%) were called active. Inconclusive results (about 18%) are left out. No stated cut-off is given here; in the data, active means normalized growth mostly below about 0.91 (no sharp cut-off); inconclusive means no clear call, values can overlap the other calls; inactive means mostly above about 0.92. Some of the results follow.
Test: chemical genetic growth profiling, strain panel (AID 1159580);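 further: tested at 20 µM; growth read once vehicle control cultures reached saturation at 30 °C; 1 = growth at the plate median or of vehicle wells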
Conditions: S. cerevisiae deletion strains, growth OD

Measured: normalized growth

CN(C)C(=O)C(CCN1CCC(O)(c2ccc(Cl)cc2)CC1)(c1ccccc1)c1ccccc1
active: locus YER155C, strain BEM2 (second series), stronger effect = lower value 0.843
inactive: locus YAL013W, strain DEP1, stronger effect = lower value 1.01 | locus YAL021C, strain ccr4, stronger effect = lower value 0.984 | locus YAL026C, strain drs2, stronger effect = lower value 0.999 | locus YAL030W, strain snc1, stronger effect = lower value 1 | locus YAL040C, strain CLN3, stronger effect = lower value 0.979 | locus YBL061C, strain skt5, stronger effect = lower value 0.99 | locus YBR009C, strain hhf1, stronger effect = lower value 0.993 | locus YBR021W, strain FUR4, stronger effect = lower value 0.977 | locus YBR023C, strain chs3, stronger effect = lower value 1.01 | locus YBR171W, strain sec66, stronger effect = lower value 0.988 | locus YBR229C, strain ROT2, stronger effect = lower value 0.997 | locus YBR231C, strain swc5, stronger effect = lower value 0.965 | locus YBR279W, strain paf1, stronger effect = lower value 0.995 | locus YCL011C, strain gbp2, stronger effect = lower value 0.989 | locus YCL016C, strain dcc1, stronger effect = lower value 0.994 | locus YCL029C, strain bik1, stronger effect = lower value 1.03 | locus YCL061C, strain MRC1 (second series), stronger effect = lower value 0.996 | locus YCL061C, strain MRC1, stronger effect = lower value 0.988 | locus YCL069W, strain vba3, stronger effect = lower value 0.991 | locus YCR088W, strain abp1, stronger effect = lower value 1 | locus YDL005C, strain med2, stronger effect = lower value 0.988 | locus YDL035C, strain GPR1, stronger effect = lower value 0.965 | locus YDL040C, strain nat1, stronger effect = lower value 0.994 | locus YDL074C, strain BRE1, stronger effect = lower value 0.979 | locus YDL101C, strain DUN1, stronger effect = lower value 1 | locus YDL134C, strain PPH21, stronger effect = lower value 1.01 | locus YDL185W, strain tfp1, stronger effect = lower value 1.02 | locus YDL192W, strain arf1, stronger effect = lower value 1.02 | locus YDR001C, strain nth1, stronger effect = lower value 1 | locus YDR069C, strain doa4, stronger effect = lower value 1 | locus YDR101C, strain arx1, stronger effect = lower value 1.01 | locus YDR137W, strain rgp1, stronger effect = lower value 1.11 | locus YDR150W, strain NUM1, stronger effect = lower value 1.01 and 0.999 | locus YDR159W, strain sac3, stronger effect = lower value 0.999 | locus YDR162C, strain NBP2, stronger effect = lower value 1 | locus YDR195W, strain ref2 0.949 | locus YDR297W, strain sur2, stronger effect = lower value 1 | locus YDR318W, strain mcm21, stronger effect = lower value 1.01 | locus YDR334W, strain swr1, stronger effect = lower value 1.01 | locus YDR335W, strain msn5, stronger effect = lower value 1 | locus YDR363W, strain ESC2, stronger effect = lower value 0.967 | locus YDR388W, stronger effect = lower value 1.02 | locus YDR392W, strain spt3, stronger effect = lower value 0.797 | locus YDR502C, strain sam2, stronger effect = lower value 1.01 | locus YEL003W, strain gim4, stronger effect = lower value 0.993 | locus YEL037C, strain rad23, stronger effect = lower value 1 | locus YEL061C, strain CIN8 (second series), stronger effect = lower value 1.01 | locus YEL061C, strain CIN8, stronger effect = lower value 1 | locus YER002W, strain NOP16, stronger effect = lower value 1.01 | locus YER015W, strain faa2, stronger effect = lower value 0.967 | locus YER016W, strain bim1, stronger effect = lower value 0.996 | locus YER110C, stronger effect = lower value 1.02 | locus YER111C, strain swi4, stronger effect = lower value 0.98 | locus YER155C, strain BEM2, stronger effect = lower value 1.01 | locus YER167W, strain BCK2, stronger effect = lower value 0.981 | locus YFR010W, strain ubp6, stronger effect = lower value 0.988 | locus YGL078C, strain dbp3, stronger effect = lower value 1.01 | locus YGL086W, strain mad1, stronger effect = lower value 0.989 | locus YGL167C, strain pmr1, stronger effect = lower value 0.99 | locus YGL173C, strain kem1, stronger effect = lower value 0.981 | locus YGL227W, strain vid30, stronger effect = lower value 1 | locus YGL240W, strain doc1, stronger effect = lower value 0.956 | locus YGL248W, strain PDE1, stronger effect = lower value 1 | locus YGL253W, strain hxk2, stronger effect = lower value 1.02 | locus YGR078C, strain PAC10, stronger effect = lower value 1 and 0.987 | locus YGR135W, strain pre9, stronger effect = lower value 1.01 | locus YGR229C, strain SMI1, stronger effect = lower value 1.01 | locus YGR252W, strain gcn5, stronger effect = lower value 0.871 | locus YHR013C, strain ard1, stronger effect = lower value 0.955 | locus YHR027C, strain rpn1, stronger effect = lower value 0.999 | locus YHR030C, strain SLT2, stronger effect = lower value 1.01 and 0.969 | locus YHR079C, strain IRE1 (second series), stronger effect = lower value 1.02 | locus YHR079C, strain IRE1, stronger effect = lower value 0.987 | locus YHR094C, strain hxt1, stronger effect = lower value 1.01 | locus YHR129C, strain ARP1, stronger effect = lower value 1 | locus YHR142W, strain chs7, stronger effect = lower value 1.01 | locus YHR200W, strain rpn10, stronger effect = lower value 0.997 | locus YIL066C, strain RNR3, stronger effect = lower value 1 | locus YIL073C, strain SPO22, stronger effect = lower value 1.05 | locus YIL125W, strain kgd1, stronger effect = lower value 1.01 | locus YIR030C, strain dcg1, stronger effect = lower value 1.02 | locus YJL092W, strain hpr5, stronger effect = lower value 0.994 | locus YJL095W, strain BCK1 (second series), stronger effect = lower value 0.993 | locus YJL095W, strain BCK1, stronger effect = lower value 1 and 0.99 | locus YJL115W, strain asf1, stronger effect = lower value 0.978 | locus YJL129C, strain trk1, stronger effect = lower value 0.941 | locus YJL134W, strain LCB3, stronger effect = lower value 1.01 | locus YJL154C, strain vps35, stronger effect = lower value 0.998 | locus YJL164C, strain tpk1, stronger effect = lower value 0.994 | locus YJL166W, strain qcr8, stronger effect = lower value 0.967 | locus YJL168C, strain set2, stronger effect = lower value 1.01 | locus YJL187C, strain SWE1 (second series), stronger effect = lower value 1.02 | locus YJR043C, strain POL32, stronger effect = lower value 0.986 | locus YJR066W, strain TOR1, stronger effect = lower value 0.928
